# Test results as given in ChEMBL document CHEMBL2218924, “A broad activity screen in support of a chemogenomic map for kinase signalling research and drug discovery” (Biochem J, 2013).
# How the values were obtained:
# [1] = target: T1, Ephrin type-A receptor 3 (Homo sapiens) (UniProt P29320); conditions: at 10 µM
# T1 sequence (whole entry): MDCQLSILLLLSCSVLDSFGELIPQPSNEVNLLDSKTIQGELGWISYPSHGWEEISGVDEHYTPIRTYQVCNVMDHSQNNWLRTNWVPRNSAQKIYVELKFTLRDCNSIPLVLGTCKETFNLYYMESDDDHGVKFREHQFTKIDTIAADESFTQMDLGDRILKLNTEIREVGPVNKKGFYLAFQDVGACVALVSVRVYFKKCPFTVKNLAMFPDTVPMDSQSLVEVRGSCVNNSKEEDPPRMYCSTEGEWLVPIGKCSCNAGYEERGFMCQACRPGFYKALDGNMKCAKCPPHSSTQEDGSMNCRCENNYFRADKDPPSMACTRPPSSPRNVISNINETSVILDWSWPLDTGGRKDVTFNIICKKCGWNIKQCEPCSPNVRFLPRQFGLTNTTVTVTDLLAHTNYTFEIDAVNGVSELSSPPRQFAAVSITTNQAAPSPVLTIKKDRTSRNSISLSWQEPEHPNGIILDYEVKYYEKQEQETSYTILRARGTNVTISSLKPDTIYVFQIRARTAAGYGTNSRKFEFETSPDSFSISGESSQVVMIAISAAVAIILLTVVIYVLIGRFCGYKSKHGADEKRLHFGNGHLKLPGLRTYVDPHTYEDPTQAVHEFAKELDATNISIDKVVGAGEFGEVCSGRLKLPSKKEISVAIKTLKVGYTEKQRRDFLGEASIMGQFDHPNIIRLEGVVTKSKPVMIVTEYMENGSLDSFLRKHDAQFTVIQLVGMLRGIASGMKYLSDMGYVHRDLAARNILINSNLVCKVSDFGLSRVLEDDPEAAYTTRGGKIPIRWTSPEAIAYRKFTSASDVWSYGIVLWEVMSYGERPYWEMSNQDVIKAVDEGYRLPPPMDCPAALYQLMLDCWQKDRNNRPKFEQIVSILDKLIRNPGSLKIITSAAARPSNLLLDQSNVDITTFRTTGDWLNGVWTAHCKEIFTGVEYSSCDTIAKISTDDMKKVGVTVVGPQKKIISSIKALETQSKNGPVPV
# [2] = target: Ephrin type-A receptor 4 (Homo sapiens) (UniProt P54764); conditions: at 1 µM
# [3] = target: Ephrin type-A receptor 5 (Homo sapiens) (UniProt P54756); conditions: at 1 µM
# [4] = target: Ephrin type-A receptor 5 (Homo sapiens) (UniProt P54756); conditions: at 10 µM
# [5] = target: Ephrin type-A receptor 7 (Homo sapiens) (UniProt Q15375); conditions: at 1 µM
# [6] = target: Ephrin type-A receptor 7 (Homo sapiens) (UniProt Q15375); conditions: at 10 µM
# [7] = target: T2, Ephrin type-A receptor 8 (Homo sapiens) (UniProt P29322); conditions: at 1 µM
# T2 sequence (whole entry): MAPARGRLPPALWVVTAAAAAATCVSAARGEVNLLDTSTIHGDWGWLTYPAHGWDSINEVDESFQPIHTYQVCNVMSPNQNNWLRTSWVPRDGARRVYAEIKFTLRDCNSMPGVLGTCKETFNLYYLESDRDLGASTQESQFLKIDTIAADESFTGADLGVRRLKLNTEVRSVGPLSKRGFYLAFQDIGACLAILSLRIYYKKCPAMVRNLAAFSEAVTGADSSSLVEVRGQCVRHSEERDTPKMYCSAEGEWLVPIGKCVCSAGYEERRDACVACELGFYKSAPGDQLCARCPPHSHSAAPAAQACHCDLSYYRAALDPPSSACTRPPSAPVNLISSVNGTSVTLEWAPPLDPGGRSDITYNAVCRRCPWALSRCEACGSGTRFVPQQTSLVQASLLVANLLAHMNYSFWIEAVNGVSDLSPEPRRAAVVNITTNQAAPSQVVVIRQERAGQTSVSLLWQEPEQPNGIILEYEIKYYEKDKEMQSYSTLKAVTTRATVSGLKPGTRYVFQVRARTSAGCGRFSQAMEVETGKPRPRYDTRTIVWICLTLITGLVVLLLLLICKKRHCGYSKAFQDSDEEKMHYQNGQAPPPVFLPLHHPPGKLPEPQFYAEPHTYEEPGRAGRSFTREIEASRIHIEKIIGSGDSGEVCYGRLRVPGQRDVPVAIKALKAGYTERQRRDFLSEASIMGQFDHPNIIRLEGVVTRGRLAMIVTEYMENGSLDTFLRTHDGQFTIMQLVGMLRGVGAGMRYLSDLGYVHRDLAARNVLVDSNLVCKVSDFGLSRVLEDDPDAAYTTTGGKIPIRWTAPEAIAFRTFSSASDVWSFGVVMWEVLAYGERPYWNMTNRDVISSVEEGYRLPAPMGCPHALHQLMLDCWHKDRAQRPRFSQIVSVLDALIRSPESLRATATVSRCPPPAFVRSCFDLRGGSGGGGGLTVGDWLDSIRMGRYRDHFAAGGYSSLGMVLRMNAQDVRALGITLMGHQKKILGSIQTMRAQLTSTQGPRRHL
# [8] = target: T2, Ephrin type-A receptor 8 (Homo sapiens); conditions: at 10 µM
# [9] = target: T3, Ephrin type-B receptor 1 (Homo sapiens) (UniProt P54762); conditions: at 1 µM
# T3 sequence (whole entry): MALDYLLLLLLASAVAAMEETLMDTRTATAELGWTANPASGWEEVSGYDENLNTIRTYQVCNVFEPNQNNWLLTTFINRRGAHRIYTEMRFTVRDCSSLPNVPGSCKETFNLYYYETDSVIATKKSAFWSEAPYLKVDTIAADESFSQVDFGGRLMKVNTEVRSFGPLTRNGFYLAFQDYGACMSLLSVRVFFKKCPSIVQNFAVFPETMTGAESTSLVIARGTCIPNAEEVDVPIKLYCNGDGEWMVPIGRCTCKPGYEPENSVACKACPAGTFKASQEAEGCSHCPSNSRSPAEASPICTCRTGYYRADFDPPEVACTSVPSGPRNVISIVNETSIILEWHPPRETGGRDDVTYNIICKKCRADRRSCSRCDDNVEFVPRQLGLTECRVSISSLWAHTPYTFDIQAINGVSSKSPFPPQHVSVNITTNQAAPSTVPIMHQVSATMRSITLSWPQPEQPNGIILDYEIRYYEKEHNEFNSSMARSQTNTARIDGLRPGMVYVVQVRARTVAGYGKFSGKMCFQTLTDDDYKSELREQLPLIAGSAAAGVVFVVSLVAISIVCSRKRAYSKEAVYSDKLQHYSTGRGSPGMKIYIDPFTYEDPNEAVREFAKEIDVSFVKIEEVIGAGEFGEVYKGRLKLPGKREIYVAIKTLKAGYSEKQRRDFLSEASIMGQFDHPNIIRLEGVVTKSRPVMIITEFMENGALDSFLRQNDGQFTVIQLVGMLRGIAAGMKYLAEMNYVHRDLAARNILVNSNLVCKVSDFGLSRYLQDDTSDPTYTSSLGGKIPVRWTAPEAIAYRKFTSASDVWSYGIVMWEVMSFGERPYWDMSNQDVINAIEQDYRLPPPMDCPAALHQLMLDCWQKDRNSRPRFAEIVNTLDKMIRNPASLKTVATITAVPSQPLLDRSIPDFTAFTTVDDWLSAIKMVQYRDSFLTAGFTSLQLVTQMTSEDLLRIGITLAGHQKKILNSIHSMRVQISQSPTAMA
# [10] = target: T3, Ephrin type-B receptor 1 (Homo sapiens); conditions: at 10 µM
# [11] = target: T4, Ephrin type-B receptor 2 (Homo sapiens) (UniProt P29323); conditions: at 1 µM
# T4 sequence (whole entry): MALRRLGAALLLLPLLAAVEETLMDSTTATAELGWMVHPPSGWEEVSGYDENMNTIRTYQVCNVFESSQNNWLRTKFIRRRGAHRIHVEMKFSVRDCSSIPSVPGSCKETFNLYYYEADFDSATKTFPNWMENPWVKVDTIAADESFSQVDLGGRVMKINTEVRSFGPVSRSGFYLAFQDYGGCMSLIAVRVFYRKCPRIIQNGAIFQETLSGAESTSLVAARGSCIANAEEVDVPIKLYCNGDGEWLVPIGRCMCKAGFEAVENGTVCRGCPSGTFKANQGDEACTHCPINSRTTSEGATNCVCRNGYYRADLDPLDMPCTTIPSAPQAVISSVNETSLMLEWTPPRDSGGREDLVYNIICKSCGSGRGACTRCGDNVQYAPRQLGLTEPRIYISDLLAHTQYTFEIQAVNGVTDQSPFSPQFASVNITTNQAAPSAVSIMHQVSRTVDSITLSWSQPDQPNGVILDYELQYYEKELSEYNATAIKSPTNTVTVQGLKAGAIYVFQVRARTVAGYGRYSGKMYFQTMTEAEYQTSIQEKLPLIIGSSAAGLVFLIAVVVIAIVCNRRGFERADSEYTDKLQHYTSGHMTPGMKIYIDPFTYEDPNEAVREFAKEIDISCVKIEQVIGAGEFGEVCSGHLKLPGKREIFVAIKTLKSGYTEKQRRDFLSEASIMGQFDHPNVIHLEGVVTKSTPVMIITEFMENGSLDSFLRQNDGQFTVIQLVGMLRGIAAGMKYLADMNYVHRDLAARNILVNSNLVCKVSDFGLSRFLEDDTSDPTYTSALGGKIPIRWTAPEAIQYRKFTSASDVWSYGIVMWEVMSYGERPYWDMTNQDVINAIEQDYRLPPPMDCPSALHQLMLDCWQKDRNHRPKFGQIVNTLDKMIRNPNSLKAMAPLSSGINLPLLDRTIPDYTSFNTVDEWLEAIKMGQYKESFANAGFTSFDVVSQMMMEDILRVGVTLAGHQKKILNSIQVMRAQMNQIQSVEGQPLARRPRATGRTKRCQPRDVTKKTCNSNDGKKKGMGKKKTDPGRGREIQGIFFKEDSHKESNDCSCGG
# [12] = target: T4, Ephrin type-B receptor 2 (Homo sapiens); conditions: at 10 µM
# [13] = target: T5, Ephrin type-B receptor 3 (Homo sapiens) (UniProt P54753); conditions: at 1 µM
# T5 sequence (whole entry): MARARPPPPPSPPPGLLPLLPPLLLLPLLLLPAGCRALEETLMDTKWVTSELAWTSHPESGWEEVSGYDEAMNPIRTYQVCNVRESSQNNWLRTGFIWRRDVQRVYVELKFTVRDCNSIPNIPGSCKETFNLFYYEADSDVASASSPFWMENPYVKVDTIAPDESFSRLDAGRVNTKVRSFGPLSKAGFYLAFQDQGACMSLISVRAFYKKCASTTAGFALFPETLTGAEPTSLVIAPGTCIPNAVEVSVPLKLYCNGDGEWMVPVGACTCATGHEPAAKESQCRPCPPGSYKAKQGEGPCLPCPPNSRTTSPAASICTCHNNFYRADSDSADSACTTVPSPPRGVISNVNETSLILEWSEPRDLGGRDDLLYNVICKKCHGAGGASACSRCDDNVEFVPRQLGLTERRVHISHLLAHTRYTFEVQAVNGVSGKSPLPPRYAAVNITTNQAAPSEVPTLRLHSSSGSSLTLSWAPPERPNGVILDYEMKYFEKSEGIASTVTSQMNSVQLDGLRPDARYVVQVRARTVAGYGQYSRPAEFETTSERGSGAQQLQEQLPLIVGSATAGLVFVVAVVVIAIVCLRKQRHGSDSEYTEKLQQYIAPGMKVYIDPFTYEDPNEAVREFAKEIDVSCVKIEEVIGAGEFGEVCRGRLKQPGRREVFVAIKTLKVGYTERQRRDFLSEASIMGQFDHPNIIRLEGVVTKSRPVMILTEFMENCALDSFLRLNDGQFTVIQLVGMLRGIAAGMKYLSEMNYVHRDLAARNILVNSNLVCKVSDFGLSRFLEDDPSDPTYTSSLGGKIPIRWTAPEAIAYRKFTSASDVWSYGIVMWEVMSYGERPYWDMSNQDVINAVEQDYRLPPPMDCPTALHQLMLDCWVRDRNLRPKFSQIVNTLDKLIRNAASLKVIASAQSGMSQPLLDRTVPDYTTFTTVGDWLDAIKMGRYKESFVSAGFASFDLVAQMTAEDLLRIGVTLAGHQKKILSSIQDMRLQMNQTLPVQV
# [14] = target: T5, Ephrin type-B receptor 3 (Homo sapiens); conditions: at 10 µM
# [15] = target: T6, Ephrin type-B receptor 4 (Homo sapiens) (UniProt P54760); conditions: at 1 µM
# T6 sequence (whole entry): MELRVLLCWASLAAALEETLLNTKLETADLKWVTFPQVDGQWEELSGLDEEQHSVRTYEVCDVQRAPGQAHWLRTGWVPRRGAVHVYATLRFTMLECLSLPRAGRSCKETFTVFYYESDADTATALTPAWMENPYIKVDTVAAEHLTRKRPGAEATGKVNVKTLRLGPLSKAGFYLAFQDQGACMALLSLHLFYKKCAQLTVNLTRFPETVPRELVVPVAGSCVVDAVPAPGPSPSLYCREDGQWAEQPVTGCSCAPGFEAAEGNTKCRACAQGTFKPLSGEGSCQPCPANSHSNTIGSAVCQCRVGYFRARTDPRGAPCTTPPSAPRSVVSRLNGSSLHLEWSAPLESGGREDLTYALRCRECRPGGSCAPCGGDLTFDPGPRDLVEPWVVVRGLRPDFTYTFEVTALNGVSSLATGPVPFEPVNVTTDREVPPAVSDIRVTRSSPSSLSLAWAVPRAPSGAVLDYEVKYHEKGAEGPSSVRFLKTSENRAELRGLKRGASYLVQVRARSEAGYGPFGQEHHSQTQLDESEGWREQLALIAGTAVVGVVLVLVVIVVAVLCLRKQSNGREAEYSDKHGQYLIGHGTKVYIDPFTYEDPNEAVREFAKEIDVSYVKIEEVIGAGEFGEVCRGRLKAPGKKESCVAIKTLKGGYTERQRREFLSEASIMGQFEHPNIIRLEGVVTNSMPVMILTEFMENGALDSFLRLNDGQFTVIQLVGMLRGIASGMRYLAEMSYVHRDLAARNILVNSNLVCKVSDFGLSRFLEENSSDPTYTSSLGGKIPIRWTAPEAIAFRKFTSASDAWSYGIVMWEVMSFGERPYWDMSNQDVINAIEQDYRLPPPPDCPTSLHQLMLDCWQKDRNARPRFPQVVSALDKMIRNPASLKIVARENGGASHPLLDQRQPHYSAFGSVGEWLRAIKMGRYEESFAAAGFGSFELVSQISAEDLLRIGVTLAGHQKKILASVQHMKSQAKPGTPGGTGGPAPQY
# [16] = target: T6, Ephrin type-B receptor 4 (Homo sapiens); conditions: at 10 µM
# [17] = target: Receptor tyrosine-protein kinase erbB-4 (Homo sapiens) (UniProt Q15303); conditions: at 1 µM
# [18] = target: Receptor tyrosine-protein kinase erbB-4 (Homo sapiens) (UniProt Q15303); conditions: at 10 µM
# [19] = target: Focal adhesion kinase 1 (Homo sapiens) (UniProt Q05397); conditions: at 1 µM
# Ephrin type-A receptor 5 (Homo sapiens), sequence (P54756 whole entry): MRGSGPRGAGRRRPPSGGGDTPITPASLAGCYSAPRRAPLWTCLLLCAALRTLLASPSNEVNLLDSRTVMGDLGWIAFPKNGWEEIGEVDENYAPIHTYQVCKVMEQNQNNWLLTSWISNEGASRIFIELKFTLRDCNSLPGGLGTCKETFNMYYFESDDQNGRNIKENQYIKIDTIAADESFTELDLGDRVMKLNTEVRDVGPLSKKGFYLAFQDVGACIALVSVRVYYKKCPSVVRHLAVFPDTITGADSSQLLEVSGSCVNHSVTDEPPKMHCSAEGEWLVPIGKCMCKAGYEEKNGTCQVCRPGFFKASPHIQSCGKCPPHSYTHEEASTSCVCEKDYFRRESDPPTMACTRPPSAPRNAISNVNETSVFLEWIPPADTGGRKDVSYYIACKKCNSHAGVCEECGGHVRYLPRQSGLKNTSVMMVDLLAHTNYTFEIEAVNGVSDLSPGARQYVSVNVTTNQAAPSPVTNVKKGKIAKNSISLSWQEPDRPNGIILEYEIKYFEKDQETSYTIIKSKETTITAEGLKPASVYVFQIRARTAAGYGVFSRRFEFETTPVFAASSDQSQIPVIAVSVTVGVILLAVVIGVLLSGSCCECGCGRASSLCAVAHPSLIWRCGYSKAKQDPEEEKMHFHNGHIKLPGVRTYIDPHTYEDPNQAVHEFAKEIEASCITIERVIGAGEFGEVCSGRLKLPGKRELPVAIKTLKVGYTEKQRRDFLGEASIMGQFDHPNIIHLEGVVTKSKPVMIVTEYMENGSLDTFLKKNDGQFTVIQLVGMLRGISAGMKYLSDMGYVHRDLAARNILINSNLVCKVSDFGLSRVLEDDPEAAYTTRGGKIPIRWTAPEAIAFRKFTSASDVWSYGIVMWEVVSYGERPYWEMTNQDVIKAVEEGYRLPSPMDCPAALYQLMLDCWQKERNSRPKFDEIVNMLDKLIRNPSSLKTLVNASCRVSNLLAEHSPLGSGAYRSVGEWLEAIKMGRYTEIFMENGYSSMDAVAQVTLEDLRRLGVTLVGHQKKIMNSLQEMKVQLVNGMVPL
# Receptor tyrosine-protein kinase erbB-4 (Homo sapiens), sequence (Q15303 whole entry): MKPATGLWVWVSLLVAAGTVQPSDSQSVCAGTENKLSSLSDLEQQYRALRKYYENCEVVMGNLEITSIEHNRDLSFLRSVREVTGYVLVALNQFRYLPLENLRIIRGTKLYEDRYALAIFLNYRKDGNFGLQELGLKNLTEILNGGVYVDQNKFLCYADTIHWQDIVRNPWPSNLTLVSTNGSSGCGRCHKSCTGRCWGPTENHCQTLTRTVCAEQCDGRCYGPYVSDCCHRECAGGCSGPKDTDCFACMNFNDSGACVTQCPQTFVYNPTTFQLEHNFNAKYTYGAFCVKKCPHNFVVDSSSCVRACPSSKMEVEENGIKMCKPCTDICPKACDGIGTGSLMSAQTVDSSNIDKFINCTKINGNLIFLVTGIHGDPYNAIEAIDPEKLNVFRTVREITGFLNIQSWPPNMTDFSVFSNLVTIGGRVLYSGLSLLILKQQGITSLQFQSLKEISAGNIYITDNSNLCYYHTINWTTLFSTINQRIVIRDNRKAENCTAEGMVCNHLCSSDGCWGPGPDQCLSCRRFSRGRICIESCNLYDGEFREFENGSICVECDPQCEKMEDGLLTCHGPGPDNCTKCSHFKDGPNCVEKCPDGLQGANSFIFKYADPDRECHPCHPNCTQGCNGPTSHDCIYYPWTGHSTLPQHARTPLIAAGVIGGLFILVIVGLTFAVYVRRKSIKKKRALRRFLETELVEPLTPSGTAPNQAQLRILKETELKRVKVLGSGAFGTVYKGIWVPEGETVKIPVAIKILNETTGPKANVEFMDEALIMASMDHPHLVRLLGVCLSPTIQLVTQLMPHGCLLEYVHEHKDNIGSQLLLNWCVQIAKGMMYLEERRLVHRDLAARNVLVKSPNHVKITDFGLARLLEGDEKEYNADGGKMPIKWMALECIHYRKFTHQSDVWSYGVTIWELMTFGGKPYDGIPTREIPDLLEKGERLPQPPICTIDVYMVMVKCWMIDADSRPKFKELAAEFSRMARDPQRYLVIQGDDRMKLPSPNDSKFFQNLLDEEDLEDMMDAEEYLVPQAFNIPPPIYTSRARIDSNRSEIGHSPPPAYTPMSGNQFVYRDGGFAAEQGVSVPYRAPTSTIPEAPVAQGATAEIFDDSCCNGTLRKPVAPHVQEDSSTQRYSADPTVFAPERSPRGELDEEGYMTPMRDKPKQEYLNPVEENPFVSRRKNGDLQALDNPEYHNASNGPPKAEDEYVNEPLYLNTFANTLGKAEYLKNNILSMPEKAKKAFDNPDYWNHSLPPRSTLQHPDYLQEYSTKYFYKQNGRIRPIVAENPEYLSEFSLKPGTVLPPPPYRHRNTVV
# Ephrin type-A receptor 7 (Homo sapiens), sequence (Q15375 28-998 limits assumed): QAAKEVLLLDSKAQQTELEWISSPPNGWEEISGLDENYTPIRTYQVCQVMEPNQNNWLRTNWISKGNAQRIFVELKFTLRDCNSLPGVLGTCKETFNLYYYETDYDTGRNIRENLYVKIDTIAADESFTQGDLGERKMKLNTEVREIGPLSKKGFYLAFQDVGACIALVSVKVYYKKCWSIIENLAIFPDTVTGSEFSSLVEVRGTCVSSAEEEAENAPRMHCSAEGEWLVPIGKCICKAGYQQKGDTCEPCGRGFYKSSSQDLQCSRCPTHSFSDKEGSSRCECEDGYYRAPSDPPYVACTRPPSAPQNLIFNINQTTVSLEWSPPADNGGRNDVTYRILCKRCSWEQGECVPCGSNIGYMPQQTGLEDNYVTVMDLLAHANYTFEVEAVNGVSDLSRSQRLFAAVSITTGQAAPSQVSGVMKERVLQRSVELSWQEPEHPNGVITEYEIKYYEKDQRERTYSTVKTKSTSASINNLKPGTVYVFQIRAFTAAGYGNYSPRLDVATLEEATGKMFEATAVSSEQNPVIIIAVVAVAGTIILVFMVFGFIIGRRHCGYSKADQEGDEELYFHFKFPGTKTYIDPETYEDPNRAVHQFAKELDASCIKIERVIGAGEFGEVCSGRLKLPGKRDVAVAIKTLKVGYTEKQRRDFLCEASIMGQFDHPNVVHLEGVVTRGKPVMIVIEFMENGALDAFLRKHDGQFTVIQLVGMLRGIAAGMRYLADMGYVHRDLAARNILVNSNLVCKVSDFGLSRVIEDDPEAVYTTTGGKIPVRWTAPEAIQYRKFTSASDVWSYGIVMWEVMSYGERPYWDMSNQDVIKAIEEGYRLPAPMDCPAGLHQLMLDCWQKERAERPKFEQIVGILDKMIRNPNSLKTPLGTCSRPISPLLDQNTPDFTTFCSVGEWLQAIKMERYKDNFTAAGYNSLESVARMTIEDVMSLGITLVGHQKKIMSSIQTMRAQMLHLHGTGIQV
# Ephrin type-A receptor 4 (Homo sapiens), sequence (P54764 whole entry): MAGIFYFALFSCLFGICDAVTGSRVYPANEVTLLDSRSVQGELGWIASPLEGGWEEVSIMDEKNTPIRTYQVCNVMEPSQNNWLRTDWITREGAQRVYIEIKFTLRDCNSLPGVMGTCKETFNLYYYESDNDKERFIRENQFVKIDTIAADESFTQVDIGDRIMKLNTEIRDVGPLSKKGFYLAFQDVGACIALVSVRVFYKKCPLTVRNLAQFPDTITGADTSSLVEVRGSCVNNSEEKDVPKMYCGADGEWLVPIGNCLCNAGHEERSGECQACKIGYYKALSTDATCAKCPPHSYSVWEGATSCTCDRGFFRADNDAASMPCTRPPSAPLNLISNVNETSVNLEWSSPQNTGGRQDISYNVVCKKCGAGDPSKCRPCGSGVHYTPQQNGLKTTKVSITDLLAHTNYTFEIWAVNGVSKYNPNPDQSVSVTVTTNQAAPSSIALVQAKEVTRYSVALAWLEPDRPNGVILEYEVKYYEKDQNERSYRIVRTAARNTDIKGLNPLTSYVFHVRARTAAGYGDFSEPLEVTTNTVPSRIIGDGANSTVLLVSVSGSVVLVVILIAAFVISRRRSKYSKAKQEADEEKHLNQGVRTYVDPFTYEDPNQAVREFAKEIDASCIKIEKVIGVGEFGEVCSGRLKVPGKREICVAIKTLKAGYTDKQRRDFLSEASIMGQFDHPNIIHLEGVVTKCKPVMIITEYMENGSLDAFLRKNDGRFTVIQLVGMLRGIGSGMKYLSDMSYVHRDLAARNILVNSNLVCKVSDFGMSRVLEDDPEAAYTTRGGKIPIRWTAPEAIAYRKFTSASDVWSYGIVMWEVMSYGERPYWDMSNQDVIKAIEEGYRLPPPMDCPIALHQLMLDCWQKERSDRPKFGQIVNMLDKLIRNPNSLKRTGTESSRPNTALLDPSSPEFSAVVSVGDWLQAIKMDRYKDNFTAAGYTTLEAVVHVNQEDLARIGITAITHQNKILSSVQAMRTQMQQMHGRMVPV
structure (smiles),measurement,setting,value
CC(C)(C)c1cc(C=C(C#N)C#N)cc(Br)c1O,residual activity,[1],106%
same,residual activity,[2],113%
same,residual activity,[3],107%
same,residual activity,[4],97%
same,residual activity,[5],109%
same,residual activity,[6],102%
same,residual activity,[7],117%
same,residual activity,[8],99%
same,residual activity,[9],106%
same,residual activity,[10],96%
same,residual activity,[11],116%
same,residual activity,[12],121%
same,residual activity,[13],96% (inactive)
same,residual activity,[14],121%
same,residual activity,[15],102%
same,residual activity,[16],110%
same,residual activity,[17],114%
same,residual activity,[18],132%
same,residual activity,[19],149%
